From PubChem BioAssay AID1508622 (National Center for Advancing Translational Sciences (NCATS), 2021)
Values without a mark were called inactive. Activity calls are given as the source filed them. The call rests on the fitted dose curve; in most records, active means well fitted activation curve with a large enough effect; inconclusive means small, poorly fitted or top-dose-only effect; inactive means no such curve, though single readings can be large or run the other way.

Test: Confirmatory qHTS for Identification of Small Molecule Activators of Huntingtin-Antisense Promoter Activity
Conditions: HEK293 HTT-AS promoter firefly luciferase reporter, 24 h; series mostly up to 57.5 µM; activity change, positive = activation: at the top concentration
Method in brief: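 Plated reporter HEK293 cells (24 h) received library compounds at up to 57.5 uM final or 50 uM PTC124, incubated 24 h at 37C; firefly luciferase luminescence was then recorded with Dual-Glo reagent.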
Potency means the concentration at half of the fitted maximal effect.

Row | Structure (SMILES) | activity change, positive = activation | Potency
1 | COc1cc(OC)c(OC)cc1/C=C/c1nc2cc3ccccc3cc2c(=O)n1-c1ccc(F)c(Cl)c1 | -9.7% | 
2 | O=S(=O)(NCc1ccc(Cl)cc1)c1ccc(N2CCCCS2(=O)=O)cc1 | -80.8% | 
3 | COc1ccc(-c2noc(N3CCN(c4ccc(C)cc4)C(C)C3)n2)cc1OC (centres undefined) | -35.1% | 
4 | CCOc1ccc(C(NC(=O)c2cc(OC)c(OC)c(OC)c2)c2cc(Cl)c3cccnc3c2O)cc1 (centres undefined) | -41.4% | 
5 | CCOc1ccc(C(=O)Nc2ccc3c(c2)CCCN3S(=O)(=O)c2ccc(C)cc2)cc1 | -48.7% | 
6 | CCCOc1cccc(NC(=O)c2c(-c3ccccc3Cl)noc2C)c1 | -24.2% | 
7 | O=C(CSc1nc(-c2ccc(F)cc2)[nH]c1-c1ccccc1)Nc1ccccc1 | -48.9% | 
8 | COc1ccc(-c2noc(N3CCC(C(=O)N4CCN(c5cccc(OC)c5)CC4)CC3)n2)cc1 | -80.5% | 
9 | CCN(CC)CCOc1ccc(C(=C(Cl)c2ccccc2)c2ccccc2)cc1 | -7.48% | 
10 | CCOc1ccccc1NS(=O)(=O)c1ccc2c(c1)CC(C)N2C(=O)C1CC1 (centres undefined) | -55.1% | 
11 | CCOc1ccc(CNC(=O)C2CCN(c3nnc(-n4c(C)ccc4C)s3)CC2)cc1 | -69.4% | 
12 | COc1ccc(NC(=O)CN2C(=O)C(C)(C)c3ccccc32)cc1Cl | -50.7% | 
13 | CCOc1ccc(NC(=O)c2c(Nc3ccccc3C)sc(C(=O)c3ccc(Cl)cc3)c2N)cc1 | -30.3% | 
14 | Cc1ccccc1CN1CCc2nc(N3CCN(c4ccccn4)CC3)ncc2C1 | -38.9% | 
15 | Cc1cc(C)cc(NC(=O)C2CCCN2S(=O)(=O)c2ccc3c(c2)CCCC(=O)N3)c1 (centres undefined) | -34.3% | 
16 | C=Cc1ccc(Cn2c(C(=O)O)c(CNCc3ccccc3)c3ccc(C)cc32)cc1 | -49% | 
17 | O=c1c(-c2ccc(O)cc2)coc2cc(O)ccc12 |  | 8.49 µM (active)
18 | CCOc1ccc(C(=O)NCC(c2ccc3c(c2)OCO3)N2CCN(c3ccccc3F)CC2)cc1 (centres undefined) | -8.64% | 
19 | CCOC(=O)c1ccc(Nc2nc3nonc3nc2Nc2cccc(C)c2C)cc1 | -92.9% | 
20 | O=C(CCc1cn(Cc2ccc(F)cc2)c2ccccc12)NC1CCCCC1 | -18.1% | 

Row | Structure (SMILES) | activity change, positive = activation | Potency
21 | Cc1cccc(Cn2c(SCc3ccc(C(=O)N4CCC(C)CC4)cc3)nc3ccncc32)c1 | -34.5% | 
22 | CCOC(=O)C1CCCN(C(=O)Cn2ncc3c(C)n(Cc4ccc(F)cc4)c(C)c3c2=O)C1 (centres undefined) | -48.6% | 
23 | Cc1cccc(CS(=O)(=O)Cc2ccc(C(=O)NCc3ccc(Cl)cc3)o2)c1 | -44.7% | 
24 | COc1ccc(N(CC(=O)N2CCN(c3cccc(C)c3C)CC2)S(=O)(=O)c2c(C)noc2C)cc1 | -28.1% | 
25 | COc1ccccc1NC(=O)CSc1nnc2c(n1)[nH]c1ccccc12 | -24.4% | 
26 | COc1cc(NC(=O)CSc2nc3nc(C)c(Cc4ccc(C)cc4)c(C)n3n2)cc(OC)c1 | -23% | 
27 | CSc1ccc(CCNc2ncnc3onc(C)c23)cc1 | -77.5% | 
28 | CCc1cccc(-n2nnc(S(=O)(=O)c3ccc(OC)cc3)c2C)c1 | -47.9% | 
29 | Cc1ccc(CNC(=O)c2c(Nc3c(C)cccc3C)sc(C(=O)c3ccccc3)c2N)cc1 | -71% | 
30 | COc1ccc(-n2ccnc2SCC(=O)Nc2cccc(OC)c2)cc1 | -49% | 
31 | CCN(CC)CCNC(=O)c1c(C)[nH]c(C=C2C(=O)Nc3ccc(F)cc32)c1C | 0.416% [at 115 µM] | 
32 | COc1cccc(C(=O)Nc2ccc(S(=O)(=O)N(Cc3ccccc3)c3ccccc3)cc2)c1 | -26.8% | 
33 | CCOc1ccc(CNC(=O)c2ccc3nc(Cc4ccc(OC)cc4)oc3c2)cc1OC | -57.1% | 
34 | CCOC(=O)c1cc(-c2ccc(F)cc2)n(CCC(=O)NCCc2ccc(C)cc2)c1C | -9.24% | 
35 | CCOc1ccc(C2=C(C(=O)CC)Sc3nncn3N2C(=O)CC)cc1 | -69.2% | 
36 | Cc1ccc(NS(=O)(=O)c2ccc(-c3cnc(C4CC4)o3)cc2)cc1N(C)C | -91.1% | 
37 | CCC(=O)N1CCCc2cc(S(=O)(=O)N3CCC(C(=O)Nc4ccccc4CC)CC3)ccc21 | -89.9% | 
38 | O=C(NCC(c1cccnc1)N1CCN(Cc2ccccc2)CC1)C(=O)Nc1ccc(Cl)cc1 (centres undefined) | -33.1% | 
39 | Cc1ccc(-c2c(C)n3c4c(=O)n(C)c(=O)n(C)c4nc3n2CCO)cc1 | -61.8% | 
